Laboratory results from PubChem BioAssay (NCATS).
Several values for one entry are separate records, joined by “and”; a condition that tells them apart may be missing. Equal entries are not always repeated. Inconclusive results are not listed. Activity calls are given as the source filed them. The call rests on the fitted dose curve; in most records, active means well fitted curve in the direction sought with a large enough effect; inconclusive means small, poorly fitted or top-dose-only effect, or another doubt; inactive means no such curve, though single readings can be large; an effect the other way counts as inactive or inconclusive.

Assays:
KB-3-1 = assay: Cytotoxic Profiling of Annotated Libraries Using Quantitative High-Throughput Screening (AID 1296008); conditions: Five cell lines viability, CellTiter-Glo ATP luminescence, 48-72 h; max response: active compounds read low; further: nearly all actives have a fitted effect of over 60% in size
Outline: (§1)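 Cytotoxicity was measured as CellTiter-Glo ATP luminescence, read after 10 min at room temperature. Compound treatment of the cells lasted 48 or 72 hr at 37 degrees Celsius in a qHTS format.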

NIH3T3 [1] = assay: as above; conditions: Five cell lines viability, CellTiter-Glo ATP luminescence, 48-72 h; max response: active compounds read low
Outline: as §1

CRL-7250 = normal cell line; assay: qHTS assay to identify novel small-molecules to repurpose for Merkel cell carcinoma treatment (AID 1296009); conditions: MCC and control cell lines, CellTiter-Glo viability, 72 h; at 44.8 µM (top of the series) unless noted; further: nearly all actives have a fitted effect of over 60% in size
Outline: (§2)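 72 hr, 37 degree celsius; NPC 8-pt / MIPE 11-pt dose response; compound pinned in DMSO; CellTiter-Glo, 10 min RT, luminescence; normalized to no-cell and DMSO controls.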

MCC-13 = assay: as above; conditions: MCC and control cell lines, CellTiter-Glo viability, 72 h; series mostly up to 46 µM
Outline: as §2

MCC-26 = assay: as above; conditions: MCC and control cell lines, CellTiter-Glo viability, 72 h; series mostly up to 46 µM
Outline: as §2

MKL-1 = assay: as above; conditions: MCC and control cell lines, CellTiter-Glo viability, 72 h; series mostly up to 46 µM
Outline: as §2

MKL-2 = assay: as above; conditions: MCC and control cell lines, CellTiter-Glo viability, 72 h; series mostly up to 46 µM
Outline: as §2

NIH3T3 [2] = assay: as above; conditions: MCC and control cell lines, CellTiter-Glo viability, 72 h; at 44.8 µM (top of the series) unless noted
Outline: as §2

UISO = assay: as above; conditions: MCC and control cell lines, CellTiter-Glo viability, 72 h; series mostly up to 46 µM
Outline: as §2

WaGa = assay: as above; conditions: MCC and control cell lines, CellTiter-Glo viability, 72 h; series mostly up to 46 µM
Outline: as §2

C33A = assay: Primary qHTS to identify gynecologic anti-cancer compounds using libraries of approved drugs and bioactive compounds (AID 1345084); conditions: Gynecologic cancer cell panel viability, ATPlite luminescence, 48 h; series mostly up to 57.5 µM; further: nearly all actives have a fitted effect of over 55% in size
Outline: (§3)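 Cells, 1,000 per well, were allowed to settle for 16 h at 37 C before compound addition. Five concentrations were tested for 48 h, and viability was read by ATPlite luminescence after 15 min at room temperature.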

CAOV3 = assay: as above; conditions: Gynecologic cancer cell panel viability, ATPlite luminescence, 48 h; series mostly up to 57.5 µM
Outline: as §3

CASKI = assay: as above; conditions: Gynecologic cancer cell panel viability, ATPlite luminescence, 48 h; series mostly up to 57.5 µM
Outline: as §3

Es-2 = assay: as above; conditions: Gynecologic cancer cell panel viability, ATPlite luminescence, 48 h; series mostly up to 57.5 µM
Outline: as §3

HeLa = assay: as above; conditions: Gynecologic cancer cell panel viability, ATPlite luminescence, 48 h; series mostly up to 57.5 µM
Outline: as §3

Hek293T [3] = assay: as above; conditions: Gynecologic cancer cell panel viability, ATPlite luminescence, 48 h, control line for the selectivity index; series mostly up to 57.5 µM
Outline: as §3

JEG-3 = assay: as above; conditions: Gynecologic cancer cell panel viability, ATPlite luminescence, 48 h; series mostly up to 57.5 µM
Outline: as §3

OV90 = assay: as above; conditions: Gynecologic cancer cell panel viability, ATPlite luminescence, 48 h; series mostly up to 57.5 µM
Outline: as §3

HACAT = assay: qHTS assay to identify novel small-molecules to repurpose for Merkel cell carcinoma treatment (AID 1296009); conditions: MCC and control cell lines, CellTiter-Glo viability, 72 h; at 44.8 µM (top of the series) unless noted; further: nearly all actives have a fitted effect of over 60% in size
Outline: as §2

HEK293T [4] = assay: as above; conditions: MCC and control cell lines, CellTiter-Glo viability, 72 h
Outline: as §2

[5] = at 44.8 µM (top of the series) unless noted
On the % scale 0 is the no-effect control and ±100 the full control effect.

COC(=O)C(c1ccccc1)C1CCCCN1 (centres undefined)
inactive: max response (KB-3-1) 5.58%

CCCCCN(C)CCC(O)(P(=O)(O)O)P(=O)(O)O
inactive: max response (KB-3-1) 1.98% | outcome (KB-3-1) | outcome (NIH3T3 [1])

Clc1ccc2c(c1)C(c1ccccc1)=NCc1nncn1-2
inactive: max response (KB-3-1) 2.88%

CCc1cc2c(s1)-n1c(C)nnc1CN=C2c1ccccc1Cl
inactive: max response (KB-3-1) -14.4% | outcome (NIH3T3 [1]) | outcome (CRL-7250) | outcome (MCC-13) | Potency (MCC-26) | Potency (MKL-1) | Potency (MKL-2) | outcome (NIH3T3 [2]) | Potency (UISO) | Potency (WaGa) | Potency (C33A) | outcome (CAOV3) | outcome (CASKI) | Potency (Es-2) | Potency (HeLa) | outcome (Hek293T [3]) | outcome (JEG-3) | Potency (OV90)

CN=C1CN(O)C(c2ccccc2)=c2cc(Cl)ccc2=N1
inactive: max response (KB-3-1) -12.7% and 2.13%

O=C(O)CCCc1ccc(N(CCCl)CCCl)cc1
inactive: max response (KB-3-1) 1.55% | outcome (KB-3-1) | max response (NIH3T3 [1]) -8.46% and -0.549% | outcome (CRL-7250) | outcome (HACAT) | outcome (MCC-13) | Potency (MKL-1) | Potency (MKL-2) | Potency (UISO) | Potency (WaGa) | Potency (C33A) | outcome (CAOV3) | outcome (CASKI) | Potency (Es-2) | Potency (HeLa) | outcome (Hek293T [3]) | outcome (JEG-3) | Potency (OV90)

CC(=O)OCC1=C(C(=O)O)N2C(=O)[C@@H](N)[C@H]2SC1
inactive: max response (KB-3-1) -19.8% | outcome (KB-3-1) | max response (NIH3T3 [1]) 1.92% and 4.65% | outcome (CRL-7250) | outcome (MCC-13) | Potency (MCC-26) | Potency (MKL-1) | Potency (UISO) | Potency (C33A) | outcome (CAOV3) | outcome (CASKI) | Potency (Es-2) | Potency (HeLa) | outcome (Hek293T [3]) | outcome (JEG-3) | Potency (OV90)

COc1ccc2c(c1)C13CCCC[C@@H]1C(C2)N(C)CC3 (some centres undefined)
inactive: max response (KB-3-1) 18.3%

CN1CC[C@]23c4c5ccc(O)c4O[C@H]2[C@@H](O)CC[C@H]3[C@H]1C5
inactive: max response (KB-3-1) -2.83% | max response (NIH3T3 [1]) 0.466% | outcome (CRL-7250) inactive [at 92 µM] | outcome (HACAT) inactive [at 92 µM] | outcome (MCC-13) | Potency (MCC-26) | Potency (MKL-1) | Potency (MKL-2) | Potency (UISO) | Potency (WaGa) | Potency (C33A) | outcome (CAOV3) | outcome (CASKI) | Potency (Es-2) | Potency (HeLa) | outcome (Hek293T [3]) | outcome (JEG-3) | Potency (OV90)

C[C@]12CC[C@@H]3c4ccc(OC(=O)N(CCCl)CCCl)cc4CC[C@H]3[C@@H]1CC[C@@H]2OP(=O)(O)O
inactive: max response (KB-3-1) -0.529% | outcome (KB-3-1) | max response (NIH3T3 [1]) 2.9% | outcome (CRL-7250) | outcome (HACAT) | outcome (MCC-13) | Potency (MKL-1) | Potency (MKL-2) | Potency (UISO) | Potency (WaGa) | Potency (C33A) | outcome (CAOV3) | outcome (CASKI) | Potency (Es-2) | Potency (HeLa) | outcome (Hek293T [3]) | outcome (JEG-3) | Potency (OV90)

CC(C)(C)NCC(O)c1cc(Cl)c(N)c(C(F)(F)F)c1 (centres undefined)
inactive: max response (KB-3-1) 5.51% | outcome (NIH3T3 [1]) | outcome (CRL-7250) | outcome (HEK293T [4]; [5]) | outcome (MCC-13) | Potency (MCC-26) | Potency (MKL-1) | Potency (MKL-2) | outcome (NIH3T3 [2]) | Potency (UISO) | Potency (WaGa) | Potency (C33A) | outcome (CAOV3) | outcome (CASKI) | Potency (Es-2) | Potency (HeLa) | outcome (Hek293T [3]) | outcome (JEG-3) | Potency (OV90)

O=C1Nc2ccc(Cl)cc2C(c2ccccc2Cl)=NC1O (centres undefined)
inactive: max response (KB-3-1) 3.46%

CCCC(C)(COC(N)=O)COC(N)=O
inactive: max response (KB-3-1) 1.51%

Cc1nnc2n1-c1ccc(Cl)cc1C(c1ccccc1)=NC2
inactive: max response (KB-3-1) -2.21%

CN[C@@H](C)Cc1ccccc1
inactive: max response (KB-3-1) -3.3%

COc1cccc([C@@]2(O)CCCC[C@@H]2CN(C)C)c1
inactive: max response (KB-3-1) 0.535% | outcome (NIH3T3 [1]) | outcome (CRL-7250) | outcome (MCC-13) | Potency (MCC-26) | Potency (MKL-1) | Potency (MKL-2) | outcome (NIH3T3 [2]) | Potency (UISO) | Potency (WaGa) | Potency (C33A) | outcome (CAOV3) | outcome (CASKI) | Potency (Es-2) | Potency (HeLa) | outcome (Hek293T [3]) | outcome (JEG-3) | Potency (OV90)

COC(=O)[C@@H](N)CCCN/C(N)=N/[N+](=O)[O-]
inactive: max response (KB-3-1) -3.97% | max response (NIH3T3 [1]) 1.98% | outcome (CRL-7250) | outcome (HEK293T [4]; [5]) | outcome (MCC-13) | Potency (MCC-26) | Potency (MKL-1) | Potency (MKL-2) | Potency (UISO) | Potency (WaGa) | Potency (C33A) | outcome (CASKI) | Potency (Es-2) | Potency (HeLa) | outcome (Hek293T [3]) | outcome (JEG-3) | Potency (OV90)

CC(NC(C)(C)C)C(=O)c1cccc(Cl)c1 (centres undefined)
inactive: max response (KB-3-1) -3.99% and 2.03% and 8.68% | max response (NIH3T3 [1]) -22.3% and 1.31% | outcome (NIH3T3 [1]) | outcome (CRL-7250) | outcome (HACAT) | outcome (HEK293T [4]; [5]) | outcome (MCC-13) | Potency (MCC-26) | Potency (MKL-1) | Potency (MKL-2) | outcome (NIH3T3 [2]) | Potency (UISO) | Potency (WaGa) | Potency (C33A) | outcome (CAOV3) | outcome (CASKI) | Potency (Es-2) | Potency (HeLa) | outcome (Hek293T [3]) | outcome (JEG-3) | Potency (OV90)

CCOC(=O)CC(SP(=S)(OC)OC)C(=O)OCC (centres undefined)
inactive: max response (KB-3-1) -10.3% and -23.1% | max response (NIH3T3 [1]) -6.65% and 2.23% | outcome (CRL-7250) | outcome (HEK293T [4]; at 44.8 µM (top of the series)) | outcome (HEK293T [4]; at 92 µM (top of the series)) | outcome (MCC-13) | Potency (MCC-26) | Potency (MKL-1) | Potency (MKL-2) | Potency (UISO) | Potency (WaGa) | Potency (C33A) | outcome (CAOV3) | outcome (CASKI) | Potency (Es-2) | Potency (HeLa) | outcome (Hek293T [3]) | outcome (JEG-3) | Potency (OV90)

NNc1ccccc1
inactive: max response (KB-3-1) -8.39% | max response (NIH3T3 [1]) 4.99% | outcome (CRL-7250) | outcome (MCC-13) | Potency (MCC-26) | Potency (MKL-1) | Potency (MKL-2) | Potency (WaGa) | Potency (C33A) | outcome (CAOV3) | outcome (CASKI) | Potency (Es-2) | Potency (HeLa) | outcome (Hek293T [3]) | outcome (JEG-3) | Potency (OV90)
